# Source: PubChem BioAssay (Tox21)
# Values joined by “and” are separate entries in the source; they are usually repeats but may differ in a detail not shown here. Equal values may be shown once. Inconclusive results are not listed. More than one record can exist for a structure, and the calls need not agree. Active and inactive are the calls of the source. Calls follow the shape of the dose curve; as a rule, active = well fitted curve in the direction sought with a large enough effect in the repeat runs; inconclusive = weak or mixed curves; inactive = no such curve, though single readings can be large; an effect the other way counts as inactive or inconclusive.
# Molecular target: Voltage-gated inwardly rectifying potassium channel KCNH2 (Homo sapiens) (UniProt Q12809)
# Sequence (Q12809 whole entry, looked up): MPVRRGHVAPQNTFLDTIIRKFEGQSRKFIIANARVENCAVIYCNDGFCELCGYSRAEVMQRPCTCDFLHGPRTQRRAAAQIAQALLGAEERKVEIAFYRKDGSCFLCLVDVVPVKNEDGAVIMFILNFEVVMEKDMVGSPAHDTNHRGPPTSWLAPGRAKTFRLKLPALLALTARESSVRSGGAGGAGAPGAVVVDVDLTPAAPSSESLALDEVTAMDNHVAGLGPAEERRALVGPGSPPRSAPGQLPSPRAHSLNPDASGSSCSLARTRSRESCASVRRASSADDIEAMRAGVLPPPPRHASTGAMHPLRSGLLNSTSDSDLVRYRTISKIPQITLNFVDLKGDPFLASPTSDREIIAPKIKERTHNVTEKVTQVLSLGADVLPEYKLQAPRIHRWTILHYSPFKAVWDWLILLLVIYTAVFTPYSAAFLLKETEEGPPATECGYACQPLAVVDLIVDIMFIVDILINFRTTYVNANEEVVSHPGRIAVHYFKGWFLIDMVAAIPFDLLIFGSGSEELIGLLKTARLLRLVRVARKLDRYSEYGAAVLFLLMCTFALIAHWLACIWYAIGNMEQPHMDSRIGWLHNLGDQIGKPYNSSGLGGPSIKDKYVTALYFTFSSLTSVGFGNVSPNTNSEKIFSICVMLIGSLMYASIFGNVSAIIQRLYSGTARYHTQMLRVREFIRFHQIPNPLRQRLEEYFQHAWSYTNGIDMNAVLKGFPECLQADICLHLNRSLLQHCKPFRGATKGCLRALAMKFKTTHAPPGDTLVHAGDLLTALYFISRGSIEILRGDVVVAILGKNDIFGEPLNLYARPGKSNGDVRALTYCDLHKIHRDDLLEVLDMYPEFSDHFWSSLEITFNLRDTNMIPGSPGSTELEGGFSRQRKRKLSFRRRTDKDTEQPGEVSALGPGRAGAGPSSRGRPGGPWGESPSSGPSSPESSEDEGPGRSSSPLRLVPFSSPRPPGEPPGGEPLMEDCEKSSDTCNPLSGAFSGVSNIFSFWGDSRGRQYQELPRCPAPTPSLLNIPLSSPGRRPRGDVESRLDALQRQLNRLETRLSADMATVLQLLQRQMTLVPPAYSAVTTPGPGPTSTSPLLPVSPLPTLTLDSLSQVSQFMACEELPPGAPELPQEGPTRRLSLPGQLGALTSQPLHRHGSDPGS
# Assay: Human Ether-a-go-go-Related Gene (hERG) channel small molecule antagonists: fluorescence cell-based qHTS assay (AID 1671200);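 as to activity change, negative = inhibition: hERG-expressing U2OS cells given a thallium stimulus after FluxOR II dye loading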
# Conditions: hERG-U2OS cells, FluxOR thallium flux fluorescence; series mostly up to 76.8 µM; activity change, negative = inhibition: at the top concentration
# Procedure, shortened: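 hERG-U2OS cells plated overnight at 37 C, loaded with FluxOR II dye 1 h at RT in dark; after 10 min, thallium stimulus added. Fluorescence (480/540 nm) read kinetically for 2 min at 1 s intervals.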
# % is scaled to controls: 0 for no effect and ±100 for the full control effect; potency is read from the fitted curve at half-maximal effect.
# Also: nearly all actives have a fitted effect of over 50% in size.
Structure (SMILES),"activity change, negative = inhibition",Potency
CCOP(=S)(OCC)Oc1cc(Cl)c(Br)cc1Cl,-21.7% (inactive),
Cc1cc(=O)[nH]o1,6.1% (inactive),
COP(=S)(Oc1cc(Cl)c(Br)cc1Cl)c1ccccc1 (configuration not stated),-13.5% (inactive),
NCCCNCCCN,-15.6% (inactive),
CCOP(=S)(OCC)SCSCC,-14.1% (inactive),
O=C1C(=O)c2cccc3cccc1c23,-10.9% (inactive),
CCOC(=O)[C@]1(c2ccccc2)Oc2ccccc2[C@@H]1N,,3.09 µM (active)
C=CC(=O)OC,3.75% (inactive),
CCOC(=O)C(Cl)C(C)=O (configuration not stated),3.66% (inactive),
CN1C[C@H](CNC(=O)OCc2ccccc2)C[C@@H]2c3cccc4c3c(cn4C)C[C@H]21,,3.38 µM (active)
O=C(N[C@H](c1ccccc1)[C@@H]1CN2CCC1CC2)c1c(Cl)ccc(C(F)(F)F)c1Cl,,39.5 µM (active)
CCCN(CCC)c1c([N+](=O)[O-])cc(S(C)(=O)=O)cc1[N+](=O)[O-],-23% (inactive),
CCOP(=S)(Oc1ccc([N+](=O)[O-])cc1)c1ccccc1 (configuration not stated),,0.616 µM (active)
C[C@@H]1CC[C@H]2[C@@H](C)C(=O)O[C@@H]3O[C@@]4(C)CC[C@@H]1[C@]32OO4,-5.61% [at 35.3 µM] (inactive),
CCOP(=O)(OCC)Oc1ccc([N+](=O)[O-])cc1,,inactive
Clc1cccc(SC2CCNCC2)n1,-2.32% [at 35.3 µM] (inactive),
CCC(C)(NC(=O)c1cc(Cl)c(C)c(Cl)c1)C(=O)CCl (configuration not stated),,43.9 µM (active)
ClCc1ccccc1,-3.07% (inactive),
CCOP(=O)(OCC)O/C(=C/Cl)c1ccc(Cl)cc1Cl,-7.72% (inactive),
CN(N=O)c1ccc([N+](=O)[O-])cc1,0.903% (inactive),
CC(C)N(C(=O)COc1nnc(C(F)(F)F)s1)c1ccc(F)cc1,-1.69% (inactive),
COCCOCCO,5.57% (inactive),
O=[N+]([O-])c1ccccc1CCl,1.26% (inactive),
ClP(Cl)(Cl)(Cl)Cl,-7.08% (inactive),
CCn1cc[n+](C)c1,,inactive and 24.8 µM (active)
C=CCN1CC[C@]23c4c5ccc(O)c4O[C@H]2C(=O)CC[C@@]3(O)[C@H]1C5,-11.6% [at 35.3 µM] (inactive),
Nc1nc(=S)[nH][nH]1,1.66% (inactive),
CCCCCC[N+](=O)[O-],4.1% (inactive),
Brc1ccccc1,1.6% (inactive),

# Molecular target: Cytochrome P450 3A4 (Homo sapiens) (UniProt P08684)
# Sequence (P08684 whole entry, looked up): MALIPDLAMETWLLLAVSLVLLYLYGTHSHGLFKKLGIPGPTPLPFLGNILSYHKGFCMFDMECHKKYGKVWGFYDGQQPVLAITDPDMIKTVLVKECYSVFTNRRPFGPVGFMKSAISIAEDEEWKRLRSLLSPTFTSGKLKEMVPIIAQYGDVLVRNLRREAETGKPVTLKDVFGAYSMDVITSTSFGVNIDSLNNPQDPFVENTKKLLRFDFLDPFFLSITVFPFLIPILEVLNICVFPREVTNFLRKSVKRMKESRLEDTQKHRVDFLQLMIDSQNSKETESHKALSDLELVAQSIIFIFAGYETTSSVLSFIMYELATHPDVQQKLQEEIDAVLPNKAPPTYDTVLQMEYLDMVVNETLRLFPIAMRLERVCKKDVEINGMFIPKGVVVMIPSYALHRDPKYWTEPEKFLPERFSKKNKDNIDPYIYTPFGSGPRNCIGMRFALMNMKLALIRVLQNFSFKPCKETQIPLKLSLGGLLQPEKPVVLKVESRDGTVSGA
# Assay: Cytochrome P450 Family 3 Subfamily A Member 4 (CYP3A4) small molecule antagonists: luciferase reporter qHTS assay (AID 1671201)
# Conditions: P450-Glo CYP3A4 enzyme, luciferin luminescence, 1 h; series mostly up to 115 µM; activity change, negative = inhibition: at the top concentration
# Procedure, shortened: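 P450-Glo CYP3A4 luminescent assay: compounds preincubated 10 min at room temperature with enzyme and proluciferin substrate, NADPH regeneration added, 1 h room-temperature reaction, stopped with luciferin detection reagent; luminescence read after 20 min. Ketoconazole positive control.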
Structure (SMILES),"activity change, negative = inhibition",Potency
Cc1cc(=O)[nH]o1,3.01% (inactive),
Clc1ccc(C2(Cn3cncn3)CC(Br)CO2)c(Cl)c1 (configuration not stated),,0.126 µM (active)
CCOP(=S)(OCC)SCSCC,,6.33 µM (active)
O=S1OC[C@@H]2[C@H](CO1)[C@]1(Cl)C(Cl)=C(Cl)[C@@]2(Cl)C1(Cl)Cl (some centres not stated),-21.3% (inactive),
COc1c(C(C)(C)C)cc([N+](=O)[O-])c(C)c1[N+](=O)[O-],0.334% (inactive),
O=C1C(=O)c2cccc3cccc1c23,26.4% (inactive),
CCOC(=O)C(Cl)C(C)=O (configuration not stated),-1.65% (inactive),
CN1C[C@H](CNC(=O)OCc2ccccc2)C[C@@H]2c3cccc4c3c(cn4C)C[C@H]21,-19.6% [at 52.9 µM] (inactive),
CCCN(CCC)c1c([N+](=O)[O-])cc(S(C)(=O)=O)cc1[N+](=O)[O-],,20 µM (active)
CCOP(=O)(OCC)Oc1ccc([N+](=O)[O-])cc1,,inactive
CCC(C)(NC(=O)c1cc(Cl)c(C)c(Cl)c1)C(=O)CCl (configuration not stated),,6.37 µM (active)
ClCc1ccccc1,-0.0163% (inactive),
CCOP(=O)(OCC)O/C(=C/Cl)c1ccc(Cl)cc1Cl,34.5% (inactive),
CN(N=O)c1ccc([N+](=O)[O-])cc1,-23.4% (inactive),
CC(C)N(C(=O)COc1nnc(C(F)(F)F)s1)c1ccc(F)cc1,-0.46% (inactive),
O=[N+]([O-])c1ccccc1CCl,48.3% (inactive),
CCCCc1c(C)nc(NCC)nc1OS(=O)(=O)N(C)C,,12.6 µM (active)
Brc1ccccc1,6.09% (inactive),
